# Source: PubChem (several laboratories)
# CYP2C9 inh: inhibitors of human CYP2C9 | P11712 | CYP2C9 Supersomes, luciferin-H conversion, luminescence | inhibition, % at 5 µM | hit rate 20% among 96,000 | AID 777;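 active = blocking of liver enzyme CYP2C9 beyond about 50% at 5 µM, limit read from the data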
# CYP2C19 inh: inhibitors of human CYP2C19. inhibition, % at 5 µM. CYP2C19 Supersomes, luciferin-H EGE luminescence, 30 min. hit rate 21% among 96,000. P33261;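 active = CYP2C19 inhibition above a set limit at 5 µM in the primary screen, cut at about 50% in these data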;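 also: plate controls were negative control wells for no effect and 2.5 mM tranylcypromine positive control for full effect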
# Target sequence (P33261 whole entry, looked up): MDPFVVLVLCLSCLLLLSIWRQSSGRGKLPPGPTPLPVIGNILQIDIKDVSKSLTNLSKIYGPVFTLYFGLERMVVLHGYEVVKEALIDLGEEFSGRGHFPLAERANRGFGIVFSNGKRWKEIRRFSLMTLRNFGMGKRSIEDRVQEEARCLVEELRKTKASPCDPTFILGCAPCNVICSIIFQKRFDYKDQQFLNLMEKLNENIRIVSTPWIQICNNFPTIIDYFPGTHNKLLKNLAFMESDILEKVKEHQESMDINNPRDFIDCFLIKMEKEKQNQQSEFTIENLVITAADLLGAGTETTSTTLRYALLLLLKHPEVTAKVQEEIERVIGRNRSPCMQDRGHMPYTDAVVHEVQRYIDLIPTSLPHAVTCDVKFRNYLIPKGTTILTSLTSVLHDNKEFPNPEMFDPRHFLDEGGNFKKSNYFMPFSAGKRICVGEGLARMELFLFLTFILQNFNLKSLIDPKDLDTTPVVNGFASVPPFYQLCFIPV
# D1 mod: allosteric modulators of human D1 dopamine receptor. P21728. HEK293 D1, CRE-luciferase, dopamine EC30 potentiation; actives deviate in either direction. B-score at 10 µM. hit rate 5.9% among 58,000. AID 641;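 active = luminescence count or its row- and column-corrected plate score outside the 99.7% band of the plate's sample wells, on either side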
# hDAT+cocaine: changed human dopamine transporter uptake under cocaine IC80. Q01959. B-score at 10 µM. LLC-PK1 hDAT cells, [14C]-dopamine uptake with cocaine IC80; actives deviate in either direction. AID 449768. hit rate 1.3% among 110,000;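 active = Z score or B-score, a plate-position-corrected score, falls beyond the plate's 99.7% confidence bounds, in either direction; inactive = both scores lie inside the 99.7% bounds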;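 also: scored against the spread of the other compound wells on the same plate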
# CYP2C19 act: cytochrome P450 2C19 (human) activation | activation factor at 5 µM | recombinant CYP2C19, luciferin-H EGE luminescence; hits give high values; 0 = fully inhibited enzyme, 1 = untreated enzyme | 96,000 tested, under 10 active | AID 1025;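 active = activation factor of at least 2 at 5 µM in the primary screen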;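 also: 0 = wells with 2.5 mM tranylcypromine and 1 = vehicle-only wells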
# CYP2C9 activ: increases human cytochrome P450 2C9 activity; recombinant CYP2C9, luciferin-H conversion, luminescence; hits give high values; factor 1 = untreated enzyme, 0 = blocked; activation factor at 5 µM; hit rate 1.4% among 96,000;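 active = activation factor of 2 or more for CYP2C9 at a 5 µM dose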;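 also: 0 = sulfaphenazole-blocked wells and 1 = vehicle-only wells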
# Active calls of the source: *; / = no result given. Shown are actives, neighbours in structure and some others; about 28% of the full set was active somewhere.
SMILES,CYP2C9 inh,CYP2C19 inh,D1 mod,hDAT+cocaine,CYP2C19 act,CYP2C9 activ
COc1ccc(NC(=O)CSc2ncc(-c3ccc(F)cc3)n2Cc2ccco2)cc1,/,/,/,-0.69,/,/
CCCCC(CC)C1OCC(CN2CCCC2)O1 (stereo not drawn),-1,17,/,-0.13,0.8,1
O=C(Nc1cccc(F)c1)C1CCCN1S(=O)(=O)c1cccc2cccnc12 (stereo not drawn),81*,80*,-0.16,-0.29,0.2,0.2
COC(=O)Cn1cnc(=O)c(C#N)c1/C=C/N(C)C,0,-14,-4.7*,-0.42,1.1,1
CCC1=C(OC(=O)N(CC)CC)N2C(=O)OC(=NCCc3c[nH]c4ccccc34)[C@]2(Cc2ccccc2)[C@H]2C1=CC[C@H]1C(=O)NC(=O)[C@H]12,/,/,/,1.2,/,/
CC1Cc2ccccc2N1C(=O)CSc1nnc2c(n1)[nH]c1ccc(F)cc12 (stereo not drawn),/,/,/,0.26,/,/
CCOc1ccc(S(=O)(=O)NCc2ccncc2)cc1,79*,100*,/,-2.7*,0,0.2
COC(=O)c1sc2nc(N3CCCCC3)c3c(c2c1N)CCCC3,72*,37,/,1.8,0.6,0.3
CSc1nc2ccc(S(=O)(=O)N(C)C)cc2s1,31,86*,/,-0.13,0.1,0.7
C=CCn1c(SCc2ccccc2C#N)nnc1-c1cc(Br)ccc1O,78*,99*,-1.7,0.07,0,0.2
CC(C)(C)OC(=O)N1CCC2(CC1)Oc1ccc(Cl)cc1C(=O)C21CC(c2ccc(Cl)cc2)=NO1 (stereo not drawn),/,/,/,0.02,/,/
c1ccc2c(CCNc3ncnc4nc[nH]c34)cccc2c1,/,/,/,-0.19,/,/
COc1ccc(C(=O)NCCSc2ccccn2)cc1,4,18,-5.3*,0.29,0.8,1
CN(Cc1ccccc1)C(=O)COC(=O)c1ccc2c(c1)OCO2,4,26,-0.15,0.09,0.7,1
Cn1ncc(Cl)c1C(=O)NC(=S)Nc1sc2c(c1C#N)CCCCC2,63*,17,/,-0.94,0.8,0.4
CC(C)SCCCOc1ccc(C(C)(C)C)cc1,3,-4,/,-0.49,1,1
O=C(CCN1CCCCC1)Nc1cccc(Cl)c1,-7,2,/,-1.1,1,1.1
COc1cccc(Cn2c(N)c(C#N)c3nc4ccccc4nc32)c1OC,17,25,2.3,1.6,0.7,0.8
CCOC(=O)C(NC(=O)c1ccccc1)(OCC1(CC)COC1)C(F)(F)F (stereo not drawn),/,/,/,-1.2,/,/
CC1Cc2nc(SCC(=O)Nc3ccc4c(c3)OCO4)n(Cc3ccccc3)c(=O)c2S1 (stereo not drawn),75*,84*,1.5,1.3,0.2,0.3
CC1=NN(c2ccccc2)C(=O)C1C(=O)c1ccc(Cl)cc1 (stereo not drawn),93*,-4,/,/,1,0.1
Cc1cc(C)n2nc(SCN3C(=O)c4ccccc4C3=O)nc2n1,-7,83*,0.22,-0.6,0.2,1.1
Cc1nnc(Sc2nc3c(c(=O)[nH]c(=O)n3C)n2CCCc2ccccc2)s1,60*,27,2.9,-0.045,0.7,0.4
CCNC(=O)NC(=O)COC(=O)c1ccccc1SCC(=O)NC(=O)NCC,83*,56*,-1.7,0.35,0.4,0.2
Cn1nc(C(F)(F)F)c2cc(NC(=O)OCc3ccc(C(C)(C)C)cc3)sc21,52*,20,/,1.1,0.8,0.5
SMILES,CYP2C9 inh,CYP2C19 inh,D1 mod,hDAT+cocaine,CYP2C19 act,CYP2C9 activ
CC(=O)N1CCc2cc(C(=O)CN3CCC(C)CC3)ccc21,18,7,0.073,-0.33,0.9,0.8
Cc1nc(N)sc1-c1csc(Nc2ccccc2)n1,83*,85*,/,0.62,0.2,0.2
O=C(c1ccccc1)N1CCN(c2ccc(NCc3ccc4c(c3)OCO4)cc2)CC1,68*,44,-1.5,-1.6,0.6,0.3
c1ccc2c(-c3nc(C4CCCCC4)no3)cc(-c3ccncc3)nc2c1,80*,57*,2,1.2,0.4,0.2
CC1(C(=O)NCc2cccnc2)CCC(=O)N1Cc1cccs1 (stereo not drawn),8,52*,-0.34,/,0.5,0.9
COC(=O)c1ccccc1N(C)S(C)(=O)=O,-10,-5,1,0.28,1.1,1.1
Cc1cccc(OCCSCc2nc3ccccc3[nH]2)c1,61*,72*,/,-0.11,0.3,0.4
CC(CNC(=O)c1cc(Cl)ccc1[N+](=O)[O-])NC(=O)c1cc(Cl)ccc1[N+](=O)[O-] (stereo not drawn),3,7,/,1.3,0.9,1
CC(C)(C)NC(=O)CSc1nc(O)cc(=O)n1-c1ccccc1,44,9,/,-0.55,0.9,0.6
CC(=O)Nc1ccccc1-c1nn[nH]n1,-2,4,/,-0.9,1,1
COc1cccc(C(C#N)N2N=C(C)CC2(C)C)c1O (stereo not drawn),6,/,/,0.049,/,0.9
OC(CN1C2=NCCN2c2ccccc21)c1ccc2c(c1)OCO2 (stereo not drawn),15,12,-1.3,-0.67,0.9,0.8
CC1(C)CC(=O)c2cnc(NC(=O)Cc3ccc(Cl)cc3)nc2C1,29,28,0.5,0.34,0.7,0.7
CCC(Cc1ccccc1)NC(=O)CSc1ccsc1[N+](=O)[O-] (stereo not drawn),27,72*,/,0.25,0.3,0.7
CCOC(=O)C1=C(C)NC2=C(C(=O)CC(c3cccs3)C2)C1c1cccs1 (stereo not drawn),/,/,/,0.9,/,/
c1ccc2[nH]c(CSc3nnc(-c4ccncc4)o3)nc2c1,81*,80*,1.1,0.025,0.2,0.2
O=C(COC(=O)CCOc1ccccc1)NCc1ccco1,38,9,2.3,/,0.9,0.6
O=C(CCCc1ccccc1)Nc1cccc2c1CCCC2,-157,-1,/,-0.34,1,2.6*
O=C(COC(=O)C12CC3CC(CC(C3)C1)C2)NCCc1ccccc1,85*,53*,/,1,0.5,0.1
COc1cc(C2=NOC(C(=O)N3CCCc4ccccc43)C2)cc(OC)c1OC (stereo not drawn),45,16,-0.18,1.8,0.8,0.6
Cc1cc(C)nc(N(C#N)Cc2ccccc2Cl)n1,-177,68*,0.79,-0.032,0.3,2.8*
O=C(CSc1ccc2ccccc2c1)Nc1ccncc1,95*,97*,/,/,0,0
Cc1ccc(C(=O)NCCSc2ccccc2)cc1S(=O)(=O)Nc1ccccc1,73*,60*,/,1.3,0.4,0.3
O=c1n(Cc2ccc(Cl)cc2)c2sc3c(c2c2ncnn12)CCCC3,85*,50,2.1,0.48,0.5,0.1
Cc1ccccc1CN(c1ccc(C(=O)Nc2ccccc2C(=O)N2CCCC2)cc1)S(C)(=O)=O,91*,99*,/,-0.39,0,0.1
CC1(C)Nc2ccccc2N(CC(=O)N2CCCCC2)C1=O,13,-4,0.0052,1.4*,1,0.9
O=C(CNS(=O)(=O)c1ccccc1)NCc1ccccn1,4,-3,-0.39,-0.98,1,1
